This note sets out measurements from PubChem BioAssay.

Calls of active or inactive are those of the source. Unless noted, no rule for the calls is given here.

Test [1] is described as follows: resazurin metabolic signal in HepG2 cells – cell-based, resazurin fluorescence, 24 h, PK04 Diversity Set, profiling panel (AID 1172). The following applies: HepG2 viability, higher = more signal. For orientation: Alamar Blue is a resazurin reagent that responds to reducing activity.
Test [2] in a line: budding yeast growth changes without added modifier – OD600, strain BY4716, 24 h, basal condition, primary screen (AID 1173). The following applies: S. cerevisiae BY4716 growth, OD600, 24 h; higher = more signal, called active from +8 up or from −8 down.
Test [3] can be described thus: viability profiling in MM1S myeloma cells – cell-based, resazurin fluorescence, basal, 24 h, PK04 Diversity Set, profiling panel (AID 1174).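 Also: MM1S multiple myeloma cell line.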 To be noted: higher = more signal, called active from +8 up or from −8 down.
Test [4] deals with Dihydroorotate dehydrogenase (quinone), mitochondrial (Plasmodium falciparum (isolate 3D7)) (UniProt Q08210). In words: inhibition of P. falciparum DHODH – biochemical, C-terminal His tag, absorbance 600 nm, primary screen (AID 1175).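 Also: recombinant parasite enzyme with a five histidine tag at its C terminus.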 The following applies: PfDHODH enzyme, DCIP absorbance 600 nm; higher = more signal, called active from +8 up or from −8 down.
Chain of Dihydroorotate dehydrogenase (quinone), mitochondrial (Plasmodium falciparum (isolate 3D7)) (Q08210 whole entry, looked up): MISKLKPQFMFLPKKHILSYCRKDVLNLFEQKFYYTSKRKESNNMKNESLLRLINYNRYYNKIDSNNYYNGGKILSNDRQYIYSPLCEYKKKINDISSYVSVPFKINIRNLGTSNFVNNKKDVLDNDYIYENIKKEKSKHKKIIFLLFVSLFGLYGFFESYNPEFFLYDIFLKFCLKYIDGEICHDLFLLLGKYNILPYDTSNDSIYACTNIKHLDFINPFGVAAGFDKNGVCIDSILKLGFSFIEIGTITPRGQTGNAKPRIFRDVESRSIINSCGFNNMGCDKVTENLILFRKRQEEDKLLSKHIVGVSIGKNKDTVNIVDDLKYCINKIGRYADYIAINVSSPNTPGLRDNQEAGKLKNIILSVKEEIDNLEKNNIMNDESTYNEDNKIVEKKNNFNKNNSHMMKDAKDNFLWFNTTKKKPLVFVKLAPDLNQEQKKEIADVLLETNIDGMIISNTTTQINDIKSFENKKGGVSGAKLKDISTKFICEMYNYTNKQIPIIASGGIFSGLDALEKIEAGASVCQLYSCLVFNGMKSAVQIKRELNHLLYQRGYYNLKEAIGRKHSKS
Test [5] can be described thus: inhibition of PAO1 biofilm formation – strain PAO1, LB-PBS medium, absorbance 600 nm, primary screen (AID 1176). The following applies: P. aeruginosa PAO1 growth/biofilm, A600, 12 h; higher = more signal.
The nature of test [6]: growth modulation of vineyard yeast isolate – strain RM11-1a, OD600, basal, 24 h, primary screen (AID 1177).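 Also: cultures grown under basal conditions with no added stressor.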 The following applies: S. cerevisiae RM11-1a growth, OD600, 24 h; higher = more signal, called active from +8 up or from −8 down.
The nature of test [7]: growth of efflux-deficient E. coli DRC39 – strain DRC39, OD650, 24 h, E. coli filamentation inducers, primary screen (AID 1178).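 Also: growth measured as culture turbidity by optical density at 650 nm.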 To be noted: E. coli DRC39 acrAB, higher = more signal, called active from +8 up or from −8 down.
A short description of test [8]: growth of efflux-deficient E. coli DRC39 – strain DRC39, OD650, 48 h, E. coli filamentation inducers, primary screen (AID 1179).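 Also: screen aims at cell division blockers that make cells filament.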 The following applies: E. coli DRC39 delta-acrAB growth, higher = more signal, called active from +8 up or from −8 down.
Test [9] in a line: viability profiling in RPMI8226 myeloma cells – cell-based, resazurin fluorescence, basal, 24 h, PK04 Diversity Set, profiling panel (AID 1180).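 Also: RPMI8826 multiple myeloma cell line at 5000 cells per well.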 To be noted: higher = more signal.
Test [10] addresses E3 ubiquitin-protein ligase XIAP (Homo sapiens) (UniProt P98170). In words: small molecules binding XIAP protein – biophysical, small-molecule microarray, fluorescence 635 nm, primary screen (AID 1181).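 Also: score merges 667 nm emission and signal to noise over triplicate slides.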 The following applies: higher = more signal.
In test [11] the test system is XIP peptide (Xip251-270) binding. In words: XIP fragment 251-270 binding compounds – biochemical, small-molecule microarray, fluorescence 635/667 nm, 0.1 µg/mL protein, primary screen (AID 1182). The following applies: fluorescent protein binding, 635 nm, higher = more signal, called active from +8 up or from −8 down.
For the next test, the system named is XIP peptide (Xip251-270). In words: compounds binding XIP fragment 251-270 – biochemical, small-molecule microarray, fluorescence 635/667 nm, 0.5 µg/mL protein, primary screen (AID 1183). The following applies: fluorescence 635 nm, higher = more signal.
Test [12] can be described thus: blood-stage malaria parasite viability loss – strain 3D7, DAPI fluorescence, 100 nL, primary screen (AID 1184).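 Also: parasites grown inside human red blood cells in medium with human serum.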 To be noted: P. falciparum 3D7 growth, 3 d, higher = more signal.
Test [13] deals with Homeobox protein Hox-A13 (Mus musculus) (UniProt Q62424). In words: disruptors of Hoxa13 oligonucleotide interaction – biochemical, fluorescence polarization, labeled oligonucleotide, primary screen (AID 1185). To be noted: Hoxa13:DNA binding, 15 min, higher = more signal, called active from +8 up or from −8 down. For orientation: Polarisation of emitted light reports the rotation of a fluorescent probe.
Chain of Homeobox protein Hox-A13 (Mus musculus) (Q62424 whole entry, looked up): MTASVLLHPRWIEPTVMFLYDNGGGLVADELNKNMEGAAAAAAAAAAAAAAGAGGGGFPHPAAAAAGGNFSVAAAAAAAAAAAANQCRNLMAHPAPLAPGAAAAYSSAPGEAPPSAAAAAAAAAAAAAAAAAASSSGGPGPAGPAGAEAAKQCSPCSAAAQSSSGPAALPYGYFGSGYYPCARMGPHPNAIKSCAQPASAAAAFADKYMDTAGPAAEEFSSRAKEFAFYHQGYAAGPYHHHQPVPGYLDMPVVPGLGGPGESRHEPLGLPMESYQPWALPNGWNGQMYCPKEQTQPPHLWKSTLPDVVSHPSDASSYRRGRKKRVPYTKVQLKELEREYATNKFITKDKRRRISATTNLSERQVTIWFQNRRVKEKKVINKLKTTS

A short description of test [14]: blockers of DNA damage checkpoint Chk1 activation – imaging, HeLa, hydroxyurea, phospho-Chk1 antibody, percent positive cells, primary screen (AID 1186). To be noted: hydroxyurea-induced phospho-Chk1 immunofluorescence imaging, higher = more signal.
Test [15] in a line: blockers of DNA damage checkpoint Chk1 activation – imaging, HeLa, hydroxyurea, phospho-Chk1 nuclear intensity, primary screen (AID 1187). To be noted: hydroxyurea-induced phospho-Chk1 immunofluorescence imaging, higher = more signal.

Chain of E3 ubiquitin-protein ligase XIAP (Homo sapiens) (P98170 whole entry, looked up, the tested form may be a part): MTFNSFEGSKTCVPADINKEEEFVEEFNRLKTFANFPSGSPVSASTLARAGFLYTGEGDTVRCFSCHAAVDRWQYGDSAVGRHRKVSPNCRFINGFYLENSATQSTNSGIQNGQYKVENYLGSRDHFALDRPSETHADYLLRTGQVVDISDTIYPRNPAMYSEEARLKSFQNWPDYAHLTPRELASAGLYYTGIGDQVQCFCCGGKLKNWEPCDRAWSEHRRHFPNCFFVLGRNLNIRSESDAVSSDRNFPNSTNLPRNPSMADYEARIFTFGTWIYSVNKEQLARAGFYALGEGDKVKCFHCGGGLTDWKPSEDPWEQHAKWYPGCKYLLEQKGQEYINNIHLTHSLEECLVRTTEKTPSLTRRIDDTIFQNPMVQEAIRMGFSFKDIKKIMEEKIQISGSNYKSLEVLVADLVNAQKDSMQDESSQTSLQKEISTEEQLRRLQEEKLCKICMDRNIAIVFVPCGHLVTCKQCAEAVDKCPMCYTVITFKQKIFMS

With `O=C1OCCC=C[C@H]2OC34C=CCN(CCN5CCOCC5)C(=O)[C@H]3N(CCCCCO)C(=O)[C@@H]4C12` (some centres undefined), the z-score in test [1] was -0.123; in test [2], -0.987 (inactive); in test [3] it was 0.673 (inactive); in [5], -0.484 (inactive); in test [6], -0.112 (inactive); in test [7] it was 0.298 (inactive). The z-score in [8] was 0.732 (inactive); in test [9] it was 0.571; in [12], 0.124; in test [13] it was -5.57 (inactive); in test [14], 0.139 (inactive); in test [15] it was 0.357 (inactive). For the same compound, the composite z-score is 0.233 (inactive) in test [4], -0.0144 in test [10], 0.272 (inactive) in test [11] and 0.348 with XIP peptide (Xip251-270).

`COc1ccc([Si](C)(C)[C@@H]2[C@@H](CC(=O)N3CCC[C@H]3CO)O[C@]3(C(=O)N(Cc4cccc(I)c4)c4ccccc43)[C@H]2C)cc1`: the z-score was -2.43 in test [1]; -0.91 (inactive) in [2]; -3.49 (inactive) in [3]; 0.483 (inactive) in test [5]; 1.07 (inactive) in test [6]; -1 (inactive) in test [7]. Besides, the z-score in test [8] was -1.05 (inactive); in test [9], -4.92; in test [12] it was -2.28; in test [13] it was -3.72 (inactive); in [14], -0.198 (inactive); in test [15] it was -0.353 (inactive). Also, the composite z-score was 0.447 (inactive) in [4], 0.189 in test [10], 0.302 (inactive) in test [11] and 0.572 in the test on XIP peptide (Xip251-270).

As for `COCCOC(=O)N1C(=O)[C@@]2(c3ccccc31)[C@H](C(=O)N1CCc3cc(OC)c(OC)cc3C1)[C@H]1C(=O)O[C@H](c3ccccc3)[C@H](c3ccccc3)N1[C@@H]2c1ccc(O)cc1`, the z-score in test [1] was 0.349; in [2], 0.296 (inactive); in test [3] it was 0.173 (inactive); in test [5] it was 2.16 (inactive); in [6], 1.13 (inactive); in test [7], -0.157 (inactive). Further, the z-score in test [8] was 0.549 (inactive); in [9], -0.111; in test [12], -0.45; in test [13], -1.34 (inactive); in test [14], -0.437 (inactive); in test [15] it was -0.469 (inactive). Further, the composite z-score in test [4] was -0.974 (inactive); in test [10] it was 0.116; in test [11] it was 1.58 (inactive); in the test with XIP peptide (Xip251-270), 0.807.

For the compound `COc1ccc(C#Cc2ccc3c(c2)[C@]2(C(=O)N3)[C@H](c3ccc(O)cc3)N3[C@H](c4ccccc4)[C@H](c4ccccc4)OC(=O)[C@H]3[C@@H]2C(=O)N2CCc3cc(OC)c(OC)cc3C2)cc1`, the z-score was 0.449 in [1]; 1.14 (inactive) in [2]; -0.309 (inactive) in test [3]; 1.37 (inactive) in test [5]; 0.816 (inactive) in test [6]; -0.101 (inactive) in test [7]. The z-score in test [8] was 0.304 (inactive); in test [9], -0.333; in [12], -2; in [13], -1.17 (inactive); in [14], -0.0377 (inactive); in test [15] it was -0.187 (inactive). The composite z-score in [4] was -0.103 (inactive); in [10], -0.0582; in [11] it was 0.409 (inactive); in the test on XIP peptide (Xip251-270), 0.465.

For `CCCCN1CC=CC23O[C@@H]4C=CCOC(=O)[C@@H]4[C@H]2C(=O)N(CCCCCCO)[C@@H]3C1=O` (some centres undefined), the z-score was -0.556 in [1]; 0.0518 (inactive) in test [2]; 0.0626 (inactive) in [3]; -0.112 (inactive) in test [5]; -0.55 (inactive) in test [6]; 0.272 (inactive) in test [7]. Further, the z-score is 0.25 (inactive) in test [8]; -0.386 in [9]; -0.198 in test [12]; -4.53 (inactive) in test [13]; -0.0344 (inactive) in [14]; -0.364 (inactive) in test [15]. In addition, the composite z-score in test [4] was -0.838 (inactive); in [10], 0.245; in test [11], 1.31 (inactive); in the test on XIP peptide (Xip251-270), -1.46.

Consider `COC(=O)C(CC#Cc1ccc2c(c1)[C@]1(C(=O)N2)[C@H](c2ccccc2OCCO)N2[C@H](c3ccccc3)[C@H](c3ccccc3)OC(=O)[C@H]2[C@@H]1C(N)=O)C(=O)OC`, for which the z-score is -1.55 in test [1]; 0.858 (inactive) in test [2]; -9.28 (active) in test [3]; 1.18 (inactive) in [5]; 1.77 (inactive) in test [6]; -0.0371 (inactive) in test [7]. Besides, the z-score in [8] was -0.156 (inactive); in test [9] it was -7.42; in test [12] it was -2.24; in [13], -2.21 (inactive); in test [14] it was 0.202 (inactive); in [15], 0.555 (inactive). Further, the composite z-score in [4] was -2.77 (inactive); in [10], 0.0223; in test [11], 0.945 (inactive); in the test on XIP peptide (Xip251-270), 0.787.

For the compound `COc1ccc([Si](C)(C)[C@H]2[C@H](CCn3cc([C@H](O)c4ccccc4)nn3)O[C@@]3(C(=O)N(C)c4ccccc43)[C@@H]2C)cc1`, the z-score is 0.894 in [1]; 0.0785 (inactive) in test [2]; -0.722 (inactive) in test [3]; 0.92 (inactive) in test [5]; 1.01 (inactive) in [6]; 0.445 (inactive) in [7]. Also, the z-score is 0.416 (inactive) in test [8]; -0.568 in test [9]; -1.52 in test [12]; -6.41 (inactive) in test [13]; -0.179 (inactive) in [14]; 0.36 (inactive) in [15]. For the same compound, the composite z-score was -0.778 (inactive) in [4], 0.393 in test [10], 0.014 (inactive) in [11] and -0.325 with XIP peptide (Xip251-270).

As to `CN(C)CCCCNC(=O)[C@@H]1C[C@@H]2C(=O)N[C@@H](CCCCN)C(=O)N2[C@@H]1c1ccc(O)cc1`, the z-score in test [1] is 0.637; in test [2], 1.43 (inactive); in test [3] it was 0.832 (inactive); in [5], 0.833 (inactive); in test [6], 2.32 (inactive); in [7], 0.499 (inactive). The z-score in [8] was 1.1 (inactive); in [9], 0.918; in test [12], -1.8; in [13], 1.46 (inactive); in [14], 0.128 (inactive); in [15] it was -0.115 (inactive). Moreover, the composite z-score was 0.0724 (inactive) in test [4], -0.131 in test [10], 1.09 (inactive) in test [11] and 0.881 in the test with XIP peptide (Xip251-270).

As for `CC(CO)N1C(=O)[C@@H]2C3C(=O)OCCC/C=C\[C@H]3OC23C=CCN(CCN2CCOCC2)C(=O)[C@@H]13` (some centres undefined), the z-score is -0.167 in [1]; -0.193 (inactive) in [2]; -0.72 (inactive) in [3]; 0.053 (inactive) in [5]; -0.137 (inactive) in [6]; 0.218 (inactive) in test [7]. For the same compound, the z-score in test [8] is 0.685 (inactive); in test [9], -0.784; in test [12], 0.339; in test [13], -4.25 (inactive); in [14], -0.957 (inactive); in test [15], -1.88 (inactive). The composite z-score was -0.387 (inactive) in [4], 1.01 in [10], -0.134 (inactive) in [11] and -0.0838 in the test with XIP peptide (Xip251-270).
